Source: PubChem BioAssay (National Center for Advancing Translational Sciences (NCATS))
This is a sample that favours compounds with a hit; in the whole collection about 19% have one here.
TDP1 cell CPT = qHTS for Inhibitors of human tyrosyl-DNA phosphodiesterase 1 (TDP1): qHTS in cells in presence of CPT. Potency, µM (titrated, usually from 46.2 µM), inactives show at the highest dose activity change, negative = growth inhibition, hits mostly inhibitors. chicken DT40 Tdp1-/-;hTDP1 cells + 20 nM CPT, ATP luminescence, 48 h. 420,000 tested, 12% active; note: nearly all actives have a fitted effect of over 55% in size
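Cell growth measured by CellTiter-Glo luminescence after a minimum 48 h, 37 C compound exposure with 20 nM CPT in Tdp1-knockout DT40 cells stably expressing hTDP1, seeded 400/well; qHTS titration format.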
KB-3-1 tox = qHTS assay for MDR1-selective chemotherapeutics: Primary screen using the parental adenocarcinoma cell KB-3-1; KB-3-1 viability, CellTiter-Glo ATP luminescence, 72 h; Potency, µM (highest dose often 46.1 µM), actives largely listed as cytotoxic; 400,000 tested, 1.4% active; note: nearly all actives have a fitted effect of over 60% in size
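Parental KB-3-1 viability, qHTS format: 72 h compound exposure, 37 °C; CellTiter-Glo; media-only wells and DMSO plates as controls; concentration-effect fits on corrected data.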
HT1080NT lethal = qHTS for induction of synthetic lethality in tumor cells producing 2HG: qHTS for the HT-1080-NT fibrosarcoma cell line; HT-1080-NT fibrosarcoma viability, CellTiter-Glo ATP luminescence, 48 h; Potency, µM (series often up to 46.1 µM), without a hit: at the top dose activity, negative = less viability, usual class: cytotoxic; 360,000 tested, 1.6% active; AID 686970, 2013;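 note: NT is the 2HG producing partner of a matched IDH1 knockdown line; 0% = DMSO-treated cells and -100% = media-only wells without cells; nearly all actives have a fitted effect of over 55% in size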
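Fibrosarcoma NT cells, 750 per well in 5% FBS RPMI, were exposed to compound for 48 hours. Viability: CellTiter-Glo luminescence.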
HT1080 IDH1KD tx = qHTS for induction of synthetic lethality in tumor cells producing 2HG: qHTS for the HT-1080-IDH1KD cell line | 360,000 tested, 2% active | Potency, µM (series often up to 46.1 µM), for the others: top-dose activity, negative = toxicity, most hits filed as cytotoxic | HT-1080 IDH1 knockdown viability, ATP luminescence, 48 h | AID 686971, 2013;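 note: 0% = DMSO wells and -100% = cell-free medium wells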
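% activity derives from luminescence (CellTiter-Glo), normalised to DMSO and no-cell wells. HT-1080-IDH1KD cells, 750/well, had 48 h compound exposure at 37 °C.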
TDP1 cell noCPT = qHTS for Inhibitors of human tyrosyl-DNA phosphodiesterase 1 (TDP1): qHTS in cells in absence of CPT; AID 686978, 2013; Potency, µM (highest dose often 46.2 µM), for inactives: at the highest dose activity change, negative = growth inhibition, actives largely listed as inhibitors; DT40 Tdp1-/- hTDP1 cells, no CPT, ATP luminescence, 48 h; 420,000 tested, 15% active; note: nearly all actives have a fitted effect of over 55% in size
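Cells were dispensed at 400 per well, compounds added by pin tool, plates incubated ≥48 hr at 37 °C, then CellTiter-Glo added for 30 min at room temperature before luminescence reading. Line: DT40 Tdp1-/- complemented with hTDP1; camptothecin omitted.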
KB-V1 cytotox = qHTS assay for MDR1-selective chemotherapeutics: Primary screen using the drug-selected MDR subline cells KB-V1 | KB-V1 MDR cells viability, CellTiter-Glo, 72 h | Potency, µM (top dose mostly 46.1 µM), most hits filed as cytotoxic | 400,000 tested, 3.4% active | AID 1347076, 2019; note: nearly all actives have a fitted effect of over 60% in size
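Cytotoxicity toward P-gp-expressing KB-V1 cells was determined as loss of CellTiter-Glo luminescence after 72 h at 37 degrees C. Compounds were tested in quantitative HTS format across a concentration range, with curves fitted to normalized data.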
Active calls of the source: *; i = inactive; u = inconclusive; x = not tested or not shown; [ ] = another dose, or the depositor's remark. Calls come from the whole dose curve; as a rule, active = well fitted curve in the direction sought with a large enough effect; inconclusive = small, poorly fitted or top-dose-only effect, or another doubt; inactive = no such curve, though single readings can be large; an effect the other way counts as inactive or inconclusive. Unless noted, % is set by controls: 0 for no effect and ±100 for the full control effect; potency is the fitted concentration of half-maximal effect.

SMILES	TDP1 cell CPT	KB-3-1 tox	HT1080NT lethal	HT1080 IDH1KD tx	TDP1 cell noCPT	KB-V1 cytotox
CCOC(=O)[C@]12CCC=C1N(Cc1cccc3ccccc13)C(=O)[C@H](CC(=O)NCc1cccs1)C2	u	u	u	-30%	u	u
O=C(O)C1CCCCN1C(=O)c1ccc(S(=O)(=O)N2CCCCCC2)cc1 (configuration not stated)	-10%	i	11%	18%	3%	i
COc1ccccc1Nc1c2c(nc3ccccc13)CCC2	18µM*	u	u	u	16µM*	u
Cc1cc(C(F)F)n2nc(C(=O)Nc3ccc(C(C)C)cc3)nc2n1	-17%	i	x	x	-30%	i
CCc1nn(CC(=O)N2CCN(c3cccc(Cl)c3)CC2)c(=O)c2cc3sccc3n12	-4%	x	x	x	-6%	x
COc1cc(-c2nc3oc4ccccc4c(=O)c3c(=O)n2Cc2ccco2)cc(OC)c1OC	18µM*	u	-14%	-10%	21µM*	u
Cc1ccc(Nc2cc(C)c(C#N)c3nc4ccccc4n23)cc1Cl	u	i	x	x	u	i
Cc1c(C(=O)NCc2ccccn2)oc2ccc(S(=O)(=O)N3CCC4(CC3)OCCO4)cc12	10%	i	0%	-1%	-19%	i
Cc1cccc(N/N=C/c2ccc(O)c(O)c2O)c1	u	i	-27%	-28%	u	i
CCc1ccc(N2CC(C)Cn3c2nc2c3c(=O)n(CC(=O)O)c(=O)n2C)cc1 (configuration not stated)	-13%	i	x	x	1%	u
Cc1cccc2sc(NNC(=O)c3ccc(S(=O)(=O)N4CC(C)CC(C)C4)cc3)nc12 (configuration not stated)	13µM*	u	u	16µM*	7.3µM*	i
O=C1C=C(O)c2cccc(O)c2C1=O	26µM*	i	-21%	-2%	u	i
COCCCN1C(=O)C(=O)/C(=C(/O)c2ccc(S(=O)(=O)N3CCOCC3)cc2)C1c1ccc(C)cc1 (configuration not stated)	1%	x	0%	0%	-3%	x
Brc1cccc(C2Nc3cccc4cccc(c34)N2)c1	u	i	-8%	0%	-19%	u
CC(C)(C)NC(=O)COC(=O)c1ccccc1OCC(=O)Nc1ccc(Br)cc1	-3%	i	-26%	-23%	-27%	i
CCN1C(c2ccccc2)=C(c2ccccc2)S/C1=C/C=C1\SC(=S)N(C)C1=O	10µM*	i	-9%	-1%	10µM*	u
CCN(CC)CCN(CC)c1ccc(/C=C/c2ccnc3ccccc23)cc1	-91%	i	x	x	4.5µM*	i
CCN(CCCNC(=O)c1ccc(Sc2ccc(Cl)cc2)c(NC(C)=O)c1)c1ccccc1	u	x	x	x	23µM*	x
COc1ccc(NC(=O)c2nc(-c3ccc(C)cc3)n3c2CCCCC3)cc1	u	x	x	x	16µM*	x
COc1cccc(-c2cc3c(c(OC)c2)OCCN(S(=O)(=O)c2ccccc2OC(F)(F)F)C3)n1	3%[9.04 µM]	x	x	x	-6%	x
CCCS(=O)(=O)c1nc(S(=O)(=O)c2ccc(C)cc2)c(NC(C)c2ccccc2)s1 (configuration not stated)	u	x	x	x	10µM*	x
Cc1cc(C)c(CN2CCN(C(=O)Cn3ccc(N)nc3=O)CC2)c(C)c1	-13%	i	6%	-1%	-16%	i
CCc1nc2oc3cc(OC)ccc3c(=O)c2c(=O)n1Cc1ccccc1	u	i	3%[9.24 µM]	-21%	u	i
CCOC(=O)c1ccccc1NC(=O)/C=C/c1cc(OC)c(OC)c(OC)c1	-20%	i	-2%	0%	6.5µM*	i
Cc1cccc(OCC(=O)Nc2ccc(C(=O)OCc3cc(=O)n4nc(C5CC5)sc4n3)cc2)c1	-14%	i	x	x	-19%	i
SMILES	TDP1 cell CPT	KB-3-1 tox	HT1080NT lethal	HT1080 IDH1KD tx	TDP1 cell noCPT	KB-V1 cytotox
CCCS(=O)(=O)NC(=O)C1(C)CCN(C(=O)c2ccc(C(=O)OC)cc2)C1 (configuration not stated)	2%	i	24%	21%	-15%	i
CC1(C(=O)Nc2cccc3c2CCCC3)CCN1C(=O)CCC1CCCC1 (configuration not stated)	21µM*	i	12%	1%	u	i
CCOc1ccc(NC(=O)CN(C)C(=O)c2cccnc2SC)cc1OCC	-17%	i	1%	2%	-11%	i
CCc1ccc(-c2nc(SCC(=O)NCC3CCCO3)c(-c3ccc(F)cc3)[nH]2)cc1 (configuration not stated)	u	i	x	x	18µM*	i
COc1ccc2ccccc2c1/C=N/n1cnnc1	20%	i	1%	-1%	u	i
CCOC(=O)c1cc(-c2ccc(F)cc2)n(CCC(=O)Nc2nc3ccc(OC)cc3s2)c1C	18µM*	i	x	x	16µM*	u
CCCSCCCNC(=O)CN1C(=O)COc2ccc(S(=O)(=O)N3CCCCCC3)cc21	u	i	x	x	u	i
CCN(CC)C(=O)c1ccc(/C=C/c2c[nH]c3ccccc23)[n+](C)c1	-25%	i	8%	3%	u	i
O=C(Cn1cnc2sc3c(c2c1=O)CCCC3)NCC(=O)Nc1c(F)cc(F)cc1Br	u	i	14%	2%	-5%	i
CCC1=Nc2cc(C(=O)NC3CCCC3)ccc2Sc2ccc(Cl)cc21	0.92µM*	5.8µM*	x	x	0.92µM*	2.9µM*
CCOCCOC(=O)c1ccc(NC(=O)/C=C/c2ccc(OC)c(OC)c2)cc1	26µM*	i	x	x	9.2µM*	i
COc1cc(-c2nc3ccc(N4CCN(C)CC4)cc3[nH]2)cc(OC)c1OC	u	i	0%	-12%	u	i
Cc1cccc(NC(=O)c2cc(-c3ccco3)nc3ccccc23)n1	21µM*	i	-4%	-12%	18µM*	i
NC(=O)C1(N2CCCCC2)CCN(c2ccc3nnc(-c4ccccc4)n3n2)CC1	-26%	i	-1%	-9%	u	i
